Results: PubChem BioAssay (NCI)
The panel holds about 79,000 compounds, 15% with a hit somewhere; the sample as a whole holds those more often. Values without a mark were called inactive. Rule as the data show it: active = growth inhibition above about 70%; inactive = the rest. *1 amine or outer side, *2 acyl side, *3 side chain or, on linkers, in order; H or OH if unused. Where a SMILES comes first, the peptide text is derived from it. The star is where a group is joined. γGlu = O=C(O)[CH](CCC(=O)[*:2])N[*:1]; NHOH = ON*

experiment: NCI Yeast Anticancer Drug Screen. Data for the rad50 strain (AID 155);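 also: 0% = growth of vehicle-only cultures of the same strain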; conditions: S. cerevisiae rad50 strain growth inhibition; at 50.0 µM; hits give high values
Procedure, shortened: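 Inhibition values express reduced yeast growth in compound-treated cultures relative to vehicle-treated controls.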

Row | SMILES | growth inhibition [%]
1 | NCCSCCN | -7.65
2 | NC(CCC(=O)NC(CCC(=O)NO)C(=O)NCC(=O)O)C(=O)O (configuration not stated) (γGlu-Glu(NHOH)-Gly-OH; configuration not given here) | -29.5
3 | O=c1ccn2n1Cc1ccccc1C2 | -25.9
4 | Cn1c(C=O)cc2c(Cl)nccc21 | -35.5
5 | CC(=O)Nc1ccc[n+](CC(=O)c2ccc(F)cc2)c1 | -8.95
6 | CCOC(=O)C1C=CC(C)N(C(=O)OCC)N1C(=O)OCC (configuration not stated) | 0.35
7 | Nc1nc(-c2ccco2)cc(-c2ccc(CO)o2)n1 | -21.8
8 | O=C1NC(Cc2cccc(I)c2)C(=O)N1c1ccccc1 (configuration not stated) | 37.3
9 | CCOC(=O)C(=O)C1C(=O)Nc2ccccc21 (configuration not stated) | -12.4
10 | CN(C)C1Cc2ccccc2C1OC(=O)c1ccccc1 (configuration not stated) | 27
11 | O=S(=O)(c1ccc(Br)cc1)S(=O)(=O)c1ccc(Br)cc1 | -22.6
12 | CCc1cc2c(cc1C(=O)/C=C\c1cccc3ccccc13)C(C)(C)CCC2(C)C | 13.1
13 | CC(=O)/C=C1/NC(C(=O)c2ccccc2)=CNC1c1ccccc1 (configuration not stated) | 4.95
14 | CCOC(=O)CCC(NC(=O)c1ccc(NC)c([N+](=O)[O-])c1)C(=O)OCC (configuration not stated) | 58.9
15 | Cc1ccc(S(=O)(=O)OCCOCCOc2ccc(C(C)(C)CC(C)(C)C)cc2)cc1 | 49.7
16 | ONC1=Nc2ccccc2C(=S)N2CSCC12 (configuration not stated) | -21
17 | CCCCN(C(C)=O)c1ccccc1 | -8.8
